A short description of this assay: chemical genetic growth profiling, strain panel (AID 1159580).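 Further: tested at 20 µM; growth read once vehicle control cultures reached saturation at 30 °C; 1 = growth at the plate median or of vehicle wells; lower values mean less growth of the strain.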 To be noted: growth OD.
The mark [1] stands for this setting: S. cerevisiae deletion strains, locus YAL013W, strain DEP1, hits give low values.
[2] abbreviates: S. cerevisiae deletion strains, locus YDR150W, strain NUM1, hits give low values.
[3] abbreviates: S. cerevisiae deletion strains, locus YGR078C, strain PAC10, hits give low values.
The mark [4] stands for this setting: S. cerevisiae deletion strains, locus YHR030C, strain SLT2, hits give low values.
Setting [5] is: S. cerevisiae deletion strains, locus YNL322C, strain KRE1, hits give low values.
Where [6] appears, read: S. cerevisiae deletion strains, locus YPL055C, strain LGE1, hits give low values.
The mark [7] stands for this setting: S. cerevisiae deletion strains, locus YAL040C, strain CLN3, hits give low values.
[8] abbreviates: S. cerevisiae deletion strains, locus YCL061C, strain MRC1 (second series), hits give low values.
Where [9] appears, read: S. cerevisiae deletion strains, locus YDR363W, strain ESC2, hits give low values.
[10] abbreviates: S. cerevisiae deletion strains, locus YER002W, strain NOP16, hits give low values.
[11] abbreviates: S. cerevisiae deletion strains, locus YNL128W, strain TEP1, hits give low values.
Setting [12] is: S. cerevisiae deletion strains, locus YNL175C, strain NOP13, hits give low values.
The mark [13] stands for this setting: S. cerevisiae deletion strains, locus YNL197C, strain WHI3, hits give low values.
The mark [14] stands for this setting: S. cerevisiae deletion strains, locus YNL224C, strain SQS1, hits give low values.
The mark [15] stands for this setting: S. cerevisiae deletion strains, locus YOR083W, strain WHI5 (second series), hits give low values.

Each structure is given as a SMILES string. About 2,000 (36%) of roughly 5,500 compounds were called active. Inconclusive results (about 18%) are left out. Some of the results follow. Unmarked numbers belong to inactive results. No stated cut-off is given here; in the data, active means normalized growth mostly below about 0.91 (no sharp cut-off); inconclusive means no clear call, values can overlap the other calls; inactive means mostly above about 0.92.

For `c1ccc(-c2csc(-c3cccnc3)n2)cc1`, the normalized growth is 0.872 (active) under setting [1]; 0.886 (active) (S. cerevisiae deletion strains, locus YBR229C, strain ROT2, hits give low values); 0.853 (active) (S. cerevisiae deletion strains, locus YCL061C, strain MRC1, hits give low values); 0.912 (S. cerevisiae deletion strains, locus YDL101C, strain DUN1, hits give low values); 0.954 (S. cerevisiae deletion strains, locus YDL134C, strain PPH21, hits give low values); 0.946 under setting [2]. Also, the normalized growth is 0.793 (active) (S. cerevisiae deletion strains, locus YEL061C, strain CIN8, hits give low values); 0.9 (active) under setting [3]; 0.132 (active) under setting [4]; 0.938 (S. cerevisiae deletion strains, locus YHR087W, strain rtc3, hits give low values); 0.935 (S. cerevisiae deletion strains, locus YJR043C, strain POL32, hits give low values); 0.855 (active) (S. cerevisiae deletion strains, locus YJR075W, strain HOC1, hits give low values). Moreover, the normalized growth by setting is: (S. cerevisiae deletion strains, locus YKL190W, strain CNB1, hits give low values) 0.853 (active); (S. cerevisiae deletion strains, locus YLR039C, strain RIC1, hits give low values) 0.557 (active); (S. cerevisiae deletion strains, locus YLR058C, strain SHM2 (second series), hits give low values) 0.908 (active); (S. cerevisiae deletion strains, locus YLR085C, strain ARP6, hits give low values) 0.275 (active); (S. cerevisiae deletion strains, locus YLR262C, strain YPT6, hits give low values) 0.432 (active); (S. cerevisiae deletion strains, locus YML094W, strain GIM5, hits give low values) 0.772 (active). In addition, the normalized growth (S. cerevisiae deletion strains, locus YMR219W, strain ESC1, hits give low values) is 0.892 (active); the normalized growth (S. cerevisiae deletion strains, locus YMR263W, strain SAP30, hits give low values) is 0.873 (active); the normalized growth (S. cerevisiae deletion strains, locus YNL153C, strain GIM3, hits give low values) is 0.887 (active); the normalized growth (S. cerevisiae deletion strains, locus YNL298W, strain CLA4 (second series), hits give low values) was 0.74 (active); the normalized growth under setting [5] is 0.94 (active); the normalized growth (S. cerevisiae deletion strains, locus YNR030W, strain Alg12, hits give low values) was 0.857 (active). Further, the normalized growth under setting [6] is 0.717 (active); the normalized growth (S. cerevisiae deletion strains, locus YPL241C, strain CIN2, hits give low values) was 0.855 (active); the normalized growth (S. cerevisiae deletion strains, locus YPR135W, strain CTF4, hits give low values) is 0.377 (active); the normalized growth (S. cerevisiae strains, strain wild type, hits give low values) was 0.949.
For the molecule `c1cncc(C2=NCCC2)c1`, the normalized growth is 1.02 under setting [4]; 1.01 (S. cerevisiae deletion strains, locus YHR079C, strain IRE1, hits give low values); 1.02 (S. cerevisiae deletion strains, locus YJL095W, strain BCK1, hits give low values); 0.938 (S. cerevisiae deletion strains, locus YJR066W, strain TOR1, hits give low values); 0.905 (S. cerevisiae deletion strains, locus YLR113W, strain HOG1, hits give low values); 0.952 (S. cerevisiae deletion strains, locus YNL183C, strain NPR1, hits give low values). Also, the normalized growth runs as follows: (S. cerevisiae deletion strains, locus YOR231W, strain MKK1, hits give low values) 1.01; (S. cerevisiae deletion strains, locus YPL256C, strain CLN2, hits give low values) 0.99.
Take `CNc1ccc2oc(C[C@H]3O[C@@]4(CC[C@H]3C)O[C@H]([C@H](C)C(=O)c3ccc[nH]3)[C@H](C)C[C@H]4C)nc2c1C(=O)O`: the normalized growth is 0.976 under setting [1]; 0.929 under setting [7]; 0.951 under setting [8]; 0.928 under setting [9]; 0.997 under setting [10]; 0.98 under setting [11]. Also, the normalized growth runs as follows: under setting [12], 0.907 (active); under setting [13], 0.853 (active); under setting [14], 0.924; under setting [15], 0.906.
Turning to `CCCCCC(O)c1cccc(OCc2ccc3ccccc3n2)c1` (configuration not stated), the normalized growth runs as follows: under setting [1], 0.958; under setting [7], 0.958; under setting [8], 0.984; under setting [2], 1; under setting [9], 0.976; under setting [10], 1.01. Besides, the normalized growth is, setting by setting: under setting [3], 0.982; (S. cerevisiae deletion strains, locus YGR229C, strain SMI1, hits give low values) 0.942; (S. cerevisiae deletion strains, locus YMR307W, strain GAS1, hits give low values) 0.996; under setting [11], 1; under setting [12], 0.995; under setting [13], 0.995. In addition, the normalized growth was 0.99 under setting [14], 0.972 under setting [5], 0.873 under setting [15] and 0.973 under setting [6].
